The structures appear in SMILES notation. In all, about 190,000 compounds went through this assay and about 240 (0.13%) were called active. No stated cut-off is given here; in the data, active means inhibition above about 40%. This excerpt belongs to a sample that is enriched for actives.

For orientation: inhibition means the drop in the measured response relative to a control, in per cent.

Chain of Bcl-2-related protein A1 (Homo sapiens) (Q16548 whole entry, looked up): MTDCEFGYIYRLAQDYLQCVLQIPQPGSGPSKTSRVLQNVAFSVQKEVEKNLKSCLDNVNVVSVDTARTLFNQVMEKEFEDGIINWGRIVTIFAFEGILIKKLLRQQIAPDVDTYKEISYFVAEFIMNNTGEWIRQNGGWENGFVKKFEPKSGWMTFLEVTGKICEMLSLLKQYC

This assay has as its target Bcl-2-related protein A1 (Homo sapiens) (UniProt Q16548). Description: Bfl-1/Bim complex disruptors – biochemical, multiplexed, bead-based flow cytometry, primary screen (AID 1008).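 Further: 0% = wells without compound plus tracer and 100% = blocker peptide.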 As to conditions: Bim-Bfl-1 binding inhibition, at 10 µM, hits give high values. For orientation: Flow cytometry measures light scatter and fluorescence of single cells or particles in a stream.
On to `O=C(NCC1CCN(Cc2ccccc2Cl)CC1)Nc1cccc(Cl)c1`, for which the inhibition was -6% (inactive).
As for `C=CCN(CC=C)C(=O)COC(=O)c1n[nH]c2ccccc12`, the inhibition is -7% (inactive).
In the case of `CSCC(NS(=O)(=O)c1ccc(C)cc1)C(=O)O` (stereo not drawn), the inhibition is -9% (inactive).
As for `Cc1ccccc1NC(=O)CN1C(=O)N/C(=C\c2cccn2-c2cccc(C(=O)O)c2)C1=O`, the inhibition is -3% (inactive).
`CC(=O)Nc1ccc(NC(=O)COc2ccc(S(=O)(=O)NC(C)c3ccccc3)cc2)cc1` (stereo not drawn): the inhibition was -5% (inactive).
For `CN1CCN(S(=O)(=O)c2cccc(C(=O)N3CCc4ccccc43)c2)CC1`, the inhibition is 1% (inactive).
As for `Cc1cc(OC(=O)c2ccccc2)c([N+](=O)[O-])c(=O)[nH]1`, the inhibition was -5% (inactive).
Consider `O=C(Nc1cccnc1)c1ccc(Cl)cc1[N+](=O)[O-]`, for which the inhibition is -1% (inactive).
Regarding `CCc1nnc(NS(=O)(=O)c2ccc(NC(=S)NC(=O)/C=C/c3cccs3)cc2)s1`, the inhibition was 1% (inactive).
`CCOC(=O)c1cnc2[nH]c3ccccc3n2c1=O`: the inhibition was -8% (inactive).
Regarding `C=CCn1c2ccccc2c2nnc(SCc3[nH]c(=O)[nH]c3C(=O)CCCCC(=O)OCC)nc21`, the inhibition is 16% (inactive).
For the molecule `CCOC(=O)Cc1csc(NC(=O)COc2ccc3c(C)cc(=O)oc3c2)n1`, the inhibition was -4% (inactive).
Turning to `Cn1c(=O)c2c(ncn2CC(=O)N/N=C/c2cn[nH]c2-c2ccc(F)cc2)n(C)c1=O`, the inhibition is -3% (inactive).
Take `Cc1ccc(CC(=O)Nc2ccc(OC(F)F)c(Cl)c2)cc1C`: the inhibition was -6% (inactive).
For the molecule `CCOc1ccccc1/C=N/NC(=O)CNC(=O)COc1ccccc1`, the inhibition was 54% (active).
Consider `COc1ccc(OC)c2[nH]c(=O)c(CCNC(=O)C(=O)c3c[nH]c4ccccc34)cc12`, for which the inhibition was -9% (inactive).
In the case of `Cc1ccc(-c2csc(NC(=O)Cn3[nH]c(=O)c4ccccc4c3=O)n2)cc1`, the inhibition was -4% (inactive).
Consider `O=c1[nH]c2ccccc2n2c(-c3ccccc3)nnc12`, for which the inhibition was 54% (active).
With `C/C(=C\c1ccco1)C1Nc2cccc3cccc(c23)N1`, the inhibition was 45% (active).
`CCOC(=O)c1sc(-c2cccc([N+](=O)[O-])c2)cc1N`: the inhibition was -1% (inactive).
As to `O=C(Cn1nc(CNc2ccc(Cl)cc2)[n+]2c1CCCCC2)c1ccc(Cl)cc1`, the inhibition was -16% (inactive).
Turning to `COc1cccc(CNC(=O)CCN2C(=S)NC(C)(C)CC2C)c1` (stereo not drawn), the inhibition was -5% (inactive).
Turning to `CN(C(=O)CSc1nnc(Nc2ccccc2)s1)C1CCS(=O)(=O)C1` (stereo not drawn), the inhibition was -5% (inactive).
In the case of `CCOC(=O)c1ccccc1NC(=O)CSc1nc2ccccc2c(=O)[nH]1`, the inhibition is -3% (inactive).
As to `CC1CCN(S(=O)(=O)c2ccc(S(=O)(=O)NCc3cccnc3)cc2)CC1`, the inhibition is 6% (inactive).
Regarding `Fc1ccc(COc2cccc(-c3n[nH]c(=S)o3)c2)cc1`, the inhibition is 5% (inactive).
As to `CC1CCN(C2=NC(=O)/C(=C/c3cn[nH]c3-c3ccccc3)S2)CC1`, the inhibition is -13% (inactive).
For the molecule `CC(C)(C)NCCCOc1ccc(Cl)cc1C(C)(C)C`, the inhibition is -1% (inactive).
For `CN(C(=O)c1c(Cl)cnn1C)C12CC3CC(CC(C3)C1)C2`, the inhibition is 21% (inactive).
As for `COc1cccc(NC(=O)Cn2c3ccccc3c3nc4n(c(=O)c32)CCS4)c1`, the inhibition is 2% (inactive).
As to `COc1ccc(S(=O)(=O)Nc2ccc(O)c(Sc3nc4ccccc4s3)c2)cc1`, the inhibition is 9% (inactive).
For `C=CCNc1nc(Nc2ccc(Cl)cc2)nc(OC)n1`, the inhibition is -6% (inactive).
Under `CC(OC(=O)c1ccccc1OCc1ccc(Cl)cc1)C(N)=O` (stereo not drawn) stands -4% (inactive); under `C/C(=N\NC(=O)COc1c(C)cccc1C)c1cccs1`, -7% (inactive).
The value for `O=C(CCC(=O)Nc1ccccc1)N/N=C/c1ccccc1F` was -4% (inactive); that for `Cc1cc([N+](=O)[O-])ccc1NC1CCCC1` was -7% (inactive).
With `CCOC(=O)N1CCC(NC(=O)C(NS(=O)(=O)c2ccc3c(c2)CCN3C(=O)CC)C(C)C)CC1` (stereo not drawn), the inhibition was -4% (inactive).
The value for `CCc1ccccc1NC(=O)CN(c1ccc(OC)cc1OC)S(=O)(=O)c1ccccc1[N+](=O)[O-]` was -12% (inactive).
Take `CC1(C)CC(=O)c2ccc(O)cc2O1`: the inhibition is -4% (inactive).
With `Cc1cc(Cl)c(S(=O)(=O)NCC2CCCO2)cc1OCC(N)=O` (stereo not drawn), the inhibition was 48% (active).
As to `CN(C)C(=O)CSc1n[nH]c(-c2ccco2)n1`, the inhibition was 2% (inactive).
Take `O=C(C1CCCO1)N1CCN(C(=S)NC2CC2)CC1` (stereo not drawn): the inhibition was -4% (inactive).
For the molecule `CN(C)/N=C/c1cc(Cl)cc([N+](=O)[O-])c1O`, the inhibition is 0% (inactive).
Regarding `Cc1cccc(CSc2nc3c(c(=O)n2C)SCC3)c1`, the inhibition is -2% (inactive).
Turning to `O=C(O)CCS(=O)(=O)c1ccc(-c2ccccc2)cc1`, the inhibition was 0% (inactive).
Regarding `CO/N=C/CC(=O)c1ccc(OC)cc1`, the inhibition is -2% (inactive).
Turning to `COc1ccc(CC(=O)NCc2nnc(SCC(=O)Nc3ncc(C)s3)n2C)cc1`, the inhibition is -5% (inactive).
As for `C=CS(=O)c1sc(Cl)c(N2CCOCC2)c1[N+](=O)[O-]` (stereo not drawn), the inhibition is 57% (active).
The value for `O=C(NNC(=O)C1C2CCC(C2)C1C(=O)O)c1ccc(Cl)cc1` (stereo not drawn) was -8% (inactive).
Turning to `CCc1ccc(C2C(C#N)=C(N)N(N(C)C)C3=C2C(=O)CCC3)s1` (stereo not drawn), the inhibition is 0% (inactive).
For the molecule `O=C(O)CSc1nccc2ccccc12`, the inhibition is 5% (inactive).
`CCCOC(=O)c1c(NC(=O)c2cnn3c2NC(c2ccccc2)CC3C(F)(F)F)sc2c1CCCC2` (stereo not drawn): the inhibition is -18% (inactive).
On to `Cn1cc(CN2CCC(C(O)CCc3ccccc3)CC2)c(-c2ccccc2F)n1` (stereo not drawn), for which the inhibition was -5% (inactive).
Under `O=C(O)c1cccc(S(=O)(=O)Nc2ccc(O)cc2Sc2nc3ccccc3s2)c1` stands 7% (inactive); under `CC(C)n1c(O)c(N=Nc2ccccn2)c2ccccc21`, -1% (inactive).
With `C=CCOCCN(C)C1=NS(=O)(=O)c2ccccc21`, the inhibition was -4% (inactive).
Regarding `N=c1c2c3c(sc2ncn1N)CCCC3`, the inhibition is -7% (inactive).
`CNC(=S)N1CCC(NC(=O)C(Cc2ccc(F)cc2)NC(C)=O)CC1` (stereo not drawn): the inhibition was -2% (inactive).
On to `O=C(CN1CCCCCC1)NCCN1C(=O)S/C(=C\c2ccccc2Cl)C1=O`, for which the inhibition was -4% (inactive).
For `CC(=O)Nc1cccc(/C(C)=N/NC(=O)c2c(-c3ccccc3Cl)noc2C)c1`, the inhibition is 0% (inactive).
Turning to `O=C(CCN1C(=O)c2ccncc2C1=O)Nc1cc(F)ccc1F`, the inhibition is -8% (inactive).
`CC(=O)c1ccc(N2CCN(C(=O)c3ccc4nc[nH]c4c3)CC2)cc1`: the inhibition was 0% (inactive).
Take `COc1ccc(NC(=O)Nc2ccc3nsnc3c2)cc1`: the inhibition was -1% (inactive).
The value for `CCc1ccc(NC2Nc3cc(C)nn3S2)cc1` (stereo not drawn) was -1% (inactive); that for `COc1ccc(CNc2c(CO)cnc3c2cnn3C)cc1` was -3% (inactive).
Under `CN(CCN1CCOCC1)Cc1nc(-c2ccc3c(c2)OCO3)no1` stands -5% (inactive).
Under `COc1ccc(NC(=O)Nc2ccc3nc(C)c(C)nc3c2)cc1` stands -2% (inactive).
Consider `Cc1ccc(SCCC(=O)NCc2ccccn2)cc1`, for which the inhibition is 4% (inactive).
Take `O=C(c1cc(=O)c2ccccc2o1)N1CCN(c2ccccc2)CC1`: the inhibition was 0% (inactive).
In the case of `OC1CCCN(c2ncnc3c2nnn3Cc2c(F)cccc2Cl)C1` (stereo not drawn), the inhibition was 4% (inactive).
`Cc1cccc(C2c3[nH]c4ccccc4c3CCN2C(=O)c2cc(-c3cccn3C)n[nH]2)n1` (stereo not drawn): the inhibition is -4% (inactive).
On to `Cc1ccc2c(c1)C1CN(C)CCC1N2C(=S)Nc1ccc(OC(F)F)cc1` (stereo not drawn), for which the inhibition is -7% (inactive).
On to `Cc1ccc(O)c(-c2cc(C(=O)Nc3c(C)n(C)n(-c4ccccc4)c3=O)[nH]n2)c1`, for which the inhibition was -2% (inactive).
As to `CCn1c(C(C)NC(=O)c2ccc(C)cc2)n[nH]c1=S` (stereo not drawn), the inhibition is 1% (inactive).
Turning to `CCN(CC)CCCNC(=O)c1ccc2c(=O)n(Cc3ccc4c(c3)OCO4)c(=S)[nH]c2c1`, the inhibition is -5% (inactive).
Under `CCOC(=O)CNC(=O)/C(=C\c1ccc(F)cc1)NC(=O)c1ccccc1` stands -7% (inactive).
With `COC(=O)COc1ccc(C2NC(=O)NC(C)=C2C(=O)NCc2ccccc2)cc1OC` (stereo not drawn), the inhibition was -9% (inactive).
In the case of `COc1cccc(-n2c(=S)sc3c(=O)n(-c4ccccc4OC)c(SCC4OCCO4)nc32)c1`, the inhibition was -3% (inactive).
`C=CCOC(=O)C1=C(C)N=C2SCCC(=O)N2C1/C=C/c1ccccc1OC` (stereo not drawn): the inhibition was -9% (inactive).
`CCn1c(=S)[nH]c2sc3c(c2c1=O)CCCCC3`: the inhibition is 3% (inactive).
The value for `COCCNC(=O)Nc1ccc2nc(-c3ccco3)c(-c3ccco3)nc2c1` was 48% (active); that for `C=CCc1ccccc1OCC(=O)N/N=C/c1ccccc1OCC` was -1% (inactive).
The value for `Cc1cc(Cl)c(S(=O)(=O)Nc2ccc3c(c2)OCCO3)cc1OCC(N)=O` was -2% (inactive); that for `O=[N+]([O-])c1c(NCCO)cc(Sc2nc3ccccc3s2)c2nonc12` was 56% (active).
Consider `CN1CCN(NC(=O)c2ccc(S(=O)(=O)N3CCCCCC3)cc2)CC1`, for which the inhibition was -2% (inactive).
The value for `COC(c1ccccc1)c1nnc(CCC(=O)N2CCN(CCOc3ccccc3)CC2)o1` (stereo not drawn) was -5% (inactive); that for `COc1cc(OC)c(C(=O)OCC(=O)N2CC(=O)Nc3ccccc32)cc1OC` was -1% (inactive).
Under `CCC(=O)c1ccc(OCC(O)Cn2nc(C)c(C(C)=O)c2C)cc1` (stereo not drawn) stands 0% (inactive); under `COc1ccc(N(C)S(=O)(=O)c2cccc3nsnc23)cc1`, -6% (inactive).
With `CC1Cc2ccccc2N1C1=CC(=O)CC(C)(C)C1` (stereo not drawn), the inhibition was -4% (inactive).
As for `CCCCCN(C(=O)NC(=O)Nc1cccc(C)c1C)S(C)(=O)=O`, the inhibition was -7% (inactive).
The value for `CC(C)C(C)(C#N)NC(=O)CSc1nc2scc(-c3ccccc3)c2c(=O)[nH]1` (stereo not drawn) was 3% (inactive).
Regarding `O=C(CC1SC(=Nc2ccccc2)N(Cc2ccccn2)C1=O)Nc1cccc(Cl)c1` (stereo not drawn), the inhibition was 11% (inactive).
For `c1ccc(-c2cc3c(NCC4COc5ccccc5O4)ncnc3s2)cc1` (stereo not drawn), the inhibition is -5% (inactive).
For the molecule `Cc1ccc(/C=C/C(=O)Nc2ccc([N+](=O)[O-])c(NC(=O)/C=C/c3ccc(C)o3)c2)o1`, the inhibition is 40% (active).
For `O=C(/C=C/c1ccc(Cl)cc1)Nc1ccc(Br)cn1`, the inhibition is -6% (inactive).
Under `CCC(O)C1CCN(Cc2cn(-c3ccc(OC)cc3)nc2-c2cccc(F)c2)CC1` (stereo not drawn) stands -8% (inactive).
On to `CN(c1ccc(C(=O)NCc2ccccn2)cc1)S(C)(=O)=O`, for which the inhibition was -18% (inactive).

For the origin of these results see PubChem BioAssay AID1008 (NMMLSC, 2008).
